# According to PubChem BioAssay (NCI):
# Compounds without any hit were thinned out: in the full panel of roughly 83,000, 20% have a hit.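 Each cell line was grown in a 96-well plate and treated with one concentration of compound for 48 hours. Values below 10 were considered active.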 Calls of active or inactive are those of the source.
# Test system: HL-60(TB) leukemia
# Test: NCI-60 one-dose screen, 48 h (100 = growth as untreated, 0 = no growth, -100 = all killed)
# Conditions: 10 µM unless noted
row,SMILES,growth
1,O=C1Nc2ccccc2/C1=C/c1ccc(OCC(=O)c2ccccc2)cc1,105% (inactive)
2,CN(C)CCNc1ccc2ncc(C#Cc3cncc(C(=O)Nc4ccc(CN5CCN(C)CC5)c(C(F)(F)F)c4)c3)n2n1,-32.1% (active)
3,CCC(CC)N1C(=O)/C(=c2\sc3n(c2=O)NC2C(N=3)N(CC)C(=O)N2CC)c2ccccc21 (stereo not given),26.5% (inactive)
4,O=C(c1ccc(Cl)cc1)C1[C@H](c2ccc(Cl)cc2)[C@@H](c2ccccc2)NC12C(=O)Nc1ccccc12 (stereo not given in full),49.3% (inactive)
5,Nc1nc(Nc2ccccc2SSc2ccccc2Nc2nc(N)nc(-c3cccc(Br)c3)n2)nc(-c2cccc(Br)c2)n1,83% (inactive)
6,O=C(COc1ccc(C2SCC(=O)N2c2ccc(F)cc2)cc1)c1ccccc1 (stereo not given),98.6% (inactive)
7,CCNC(=O)N1CCc2cc(OC)c(OCCc3ccc(OC)c(N)c3)cc2C1c1ccc(C)cc1C (stereo not given),16.5% (inactive)
8,C#C[C@]1(O)CC[C@H]2[C@@H]3CC=C4c5sc(Nc6cc(Cl)ccc6OC)nc5CC[C@]4(C)[C@H]3CC[C@@]21C,5.48% (active)
9,Cc1ccc(Nc2nc(SC(C)C)nc(-c3ccccc3)c2C#N)cc1,118% (inactive)
10,Nc1cc(-c2c[nH]c3ccc(Cl)cc23)nc2cc(-c3c[nH]c4ccc(Cl)cc34)nn12,43.9% (inactive)
11,Nc1ccc(-c2nnc(SCc3ccc(O)c4ncccc34)o2)cc1,-5.84% (active)
12,CCN1C(=O)N(CC)C2SC(N/N=C/c3ccc(F)cc3)=NC21 (stereo not given),2.85% (active)
13,COc1cc2c(cc1OC)C(Sc1ccc(F)cc1)c1c(nc(N)c(C#N)c1N)O2 (stereo not given),-14.2% (active)
14,Cc1ccc(Nc2ncnc3c2c(C)nn3-c2ccc([N+](=O)[O-])cc2)cc1,96.7% (inactive)
15,Cc1nn(-c2ccccc2)c2nc(CCl)[nH]c(=O)c12,33.1% (inactive)
16,COc1cc2cc(Oc3ccc(NC(=O)Nc4cccc(C(F)(F)F)c4)cc3)c(C)nc2cc1OCCN(C)C,133% (inactive)
17,O=C(NNc1nc2cc(F)ccc2n2c(CN3CC4CNCC4C3)ccc12)c1cnccn1 (stereo not given),0.485% (active)
18,CCN1CCN(S(=O)(=O)c2oc(-c3ccc(Cl)cc3)nc2C#N)CC1,7.25% (active)

row,SMILES,growth
1,O=C1c2c(O)cc(O)cc2O[C@@H](c2ccc(O)cc2)[C@@H]1c1c(O)cc(O)c2c(=O)cc(-c3ccc(O)c(O)c3)oc12,103% (inactive)
2,CC(C)(C)CC(C)(C)n1nnnc1C(Nc1ccccc1)c1cc2cccc3ccc4cccc1c4c32 (stereo not given),101% (inactive)
3,C=CC(=O)N1CC=C(c2cc3c(N[C@H](C)c4ccccc4)ncnc3[nH]2)CC1,104% (inactive)
4,COc1ccc(S(=O)(=O)n2cc(C=O)c3ccccc32)c(OC)c1,4.32% (active)
5,O=C(/C=C1\C=CN(CCCCCCF)c2ccccc21)n1ccc2ccccc21,109% (inactive)
6,CCOC(=O)c1c(NC(=O)c2ccc(C(F)(F)F)cc2)sc2c(CN3CCN(C)CC3)c(O)ccc12,-36.8% (active)
7,C#Cc1cc(OC)c(C(=O)Nc2ccc(F)cc2C(=O)Nc2cccc(S(=O)(=O)C(F)(F)F)c2)cn1,-51.6% (active)
8,O=C(CN1CCN(c2cc(=O)n(-c3ccccc3)c3ccccc23)CC1)Nc1nc(-c2ccccc2)cs1,37.1% (inactive)
9,CCOC(=O)c1cccnc1Nc1ccc(NC(=O)Nc2ccc(Cl)c(C(F)(F)F)c2)cc1,29.4% (inactive)
10,CC(C)(O)c1cncc(-c2ccc3ncnc(NCc4ccccc4)c3c2)c1,105% (inactive)
11,O=C(O)c1ccc(-n2cc(CNc3cc(F)c(F)c(F)c3)c(-c3ccc(F)cc3)n2)cc1,103% (inactive)
12,O=C1c2ccccc2C23C(=C(c4cncnc4)c4ccccc42)CCCN13 (stereo not given),112% (inactive)
13,COc1cc2oc(-c3cccc(NC(=O)c4cccc([N+](=O)[O-])c4)c3)cc(=O)c2c(OC)c1OC,68.9% (inactive)
14,COc1ccc(NC(=O)CSc2nnc(-c3ccc4nc(-c5ccc(OC)c(OC)c5)[nH]c4c3)o2)cc1OC,111% (inactive)
15,CC1=NC2=NC(=O)/C(=C3/N=C(C)C=C(c4ccccc4)N3N)NN2C(c2ccccc2)=C1,113% (inactive)
16,Nc1cc(C(=O)N/N=C\c2ccc(OC(F)F)c(OC3CCCC3)c2)nn1CC(O)c1ccccc1 (stereo not given),91.3% (inactive)
17,Cc1nc(-c2cc3ccccc3c(N3CCN(C)CC3)n2)cs1,97.2% (inactive)
